# This is part of a sample that, as a whole, favours compounds with a hit. Of some 83,000 tested, about 20% had one in any assay.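 Cells were grown in 96-well plates and exposed to the test compound at a single concentration for 48 hours; results are reported as percent growth, with values below 10 considered active.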 Active and inactive are the calls of the source.
# Test system: M14 melanoma
# Experiment: NCI-60 one-dose screen, 48 h (100 = growth as untreated, 0 = no growth, -100 = all killed)
# Settings: 10 µM unless noted
# Experimental: Growth inhibition of the M14 human tumor cell line is measured as a screen for anti-cancer activity. Cells are grown in 96 well plates and exposed to the test compound for 48 hours. Compounds are tested at a single concentration, which is 10^-5 M for most compounds. The reported endpoint is percent growth (GI% or GIPRCNT), where numbers from 0 - 100% represent growth inhibition, and numbers from -100% - 0 represent cell death. For example, a value of 40 represents 60% growth inhibition. A value of 0 means no net growth occurred over the course of the experiment. A value of -40 indicates 40% of cells at the beginning of the experiment died by the end of the experiment. A value of -100 means all cells are dead at the end of the experiment.
# NCI-60 Human Tumor Cell Lines Screen was performed using the standard one-dose NCI protocol, which is described in more detail at https://dtp.cancer.gov/discovery_development/nci-60/default.htm.
# Compounds with GIPRCNT values below 10 were considered active. Activity score was based on GIPRCNT using the following formula: […]
# Score is 0 for GIPRCNT values of 100 or above, 50 for GIPRCNT values of 0, and 100 for GIPRCNT values of -100.
row,SMILES,growth
1,O=C(Nc1cccc([N+](=O)[O-])c1)c1cc2ccccc2cc1O,19% (inactive)
2,O=C(Nc1nn(-c2ccc(Cl)cc2Cl)nc1-c1ccccc1)c1ccccc1,87.1% (inactive)
3,O=c1c2cc(-c3ccccc3)sc2nc2sc(-c3ccccc3)nn12,97.9% (inactive)
4,O=C(CSc1nc2sc3c(c2c(=O)n1-c1ccccc1)CCCCC3)N/N=C/c1ccc(F)cc1,51.6% (inactive)
5,N#Cc1c(N)nnn1Cc1cc(=O)oc2c1ccc1ccccc12,101% (inactive)
6,CC(C)n1cnc2c(=S)nc[nH]c21,109% (inactive)
7,COc1cccc([C@H]2c3[nH]c4ccccc4c3C[C@H]3C(=O)N(CCCCCCC(=O)NO)CC(=O)N23)c1,59.6% (inactive)
8,COc1cc(NC(C)CCCNC(C)C)c2ncccc2c1OC (stereo not given),97% (inactive)
9,COc1cc2c(c(OC)c1OC)-c1ccc(OC)c(=O)cc1[C@@H](NC(=O)CCl)CC2,-47.2% (active)
10,CCc1ccc(C(=O)/C=C/C23c4ccccc4C(c4ccccc42)C2C(=O)NC(=O)C23)cc1 (stereo not given),-8.91% (active)
11,Cc1oc(-c2ccc(Cl)cc2)nc1/C=C/C(=O)c1ccccc1,104% (inactive)
12,N#Cc1c(-c2cccs2)cc(-c2cccnc2)[nH]c1=O,106% (inactive)
13,CCN(CC)CCOc1ccc(-c2c(-c3ccccc3)c(=O)oc3ccccc23)cc1,88.2% (inactive)
14,CC(C)(C)n1cc(-c2ccnc(NCCNS(=O)(=O)c3cccc(F)c3)c2)c(-c2ccccc2)n1,94.8% (inactive)
15,C1=C(N2CCCC2)CCC1,96.2% (inactive)
16,N=C(N)c1ccc(-c2ccc(-c3ccc(Cl)cc3)s2)nc1,17.9% (inactive)
17,CCOC(=O)C#Cc1c(C(=O)OCC)nnn1[C@@H]1O[C@H](CO)[C@H]2OC3(CCCCC3)O[C@H]21,59.4% (inactive)
18,CCOC(=O)c1cc(C(=O)c2cc(OC)c(OC)c(OC)c2)n2ccc(-c3ccncc3)cc12,101% (inactive)
19,CCOC(=O)c1cn2ncnc(Oc3ccc(NC(=O)NC4CCCCC4)c(Cl)c3)c2c1C,83.9% (inactive)
20,c1cnc2[nH]cc(-c3csc(-c4cn(CCCN5CCOCC5)c5ccccc45)n3)c2c1,14.5% (inactive)

row,SMILES,growth
1,C=CCc1c(O)c(C(=O)/C=C/c2ccc(Cl)cc2)c(OC)c2ccoc12,58.3% (inactive)
2,Cc1cccc2c1NC(=O)C2(c1ccc(O)cc1)c1ccc(O)cc1,94.4% (inactive)
3,O=C(OCc1ccc2cccc(O)c2n1)N1CCN(C(=O)c2cc3cc(F)ccc3[nH]2)CC1,-77.7% (active)
4,COc1ccc(Cc2cc(-c3ccccc3)nn(Cc3ccccc3)c2=O)cc1OC,38% (inactive)
5,COc1ccc(-c2nc(/C=C3\SC(=NCc4ccccc4)NC3=O)c3ccccn23)cc1,-95.7% (active)
6,Fc1cccc(CNc2c3ccccc3nc3ccccc23)c1F,70.6% (inactive)
7,Cn1c(-c2ccc(Br)cc2)c(O)c(=O)c2c(F)cccc21,50.6% (inactive)
8,Oc1c(Cl)cc(Cl)c2ccc(Cn3cc(-c4cc(F)cc(F)c4)nn3)nc12,61.5% (inactive)
9,Brc1ccc2[nH]cc(-c3nonc3-c3c[nH]c4ccccc34)c2c1,24.7% (inactive)
10,O=C(CCc1nnc(Cn2cnc3nc[nH]c3c2=O)o1)c1nc2ncccc2[nH]1,96.5% (inactive)
11,CN(C)Cc1ccc(NC(=O)c2cncc(C#Cc3cnc(N)c4ncccc34)c2)cc1F,-84.5% (active)
12,Cc1ccc(Sc2nnc(/N=C3\C(=O)Nc4ccccc43)s2)cc1,101% (inactive)
13,Cn1cc(-c2csc(-c3c[nH]c4ccc(Br)cc34)n2)c2cnccc21,-81.7% (active)
14,N#CC1C=CN(CC(N)=O)c2ccc3cccnc3c21 (stereo not given),97.7% (inactive)
15,O=C(N/N=C/c1ccc(F)cc1)c1ccc(C(F)(F)F)nc1Nc1cccc(C(F)(F)F)c1,19.9% (inactive)
16,O=C(Cn1c(=O)sc2nc3ccccc3nc21)Nc1ncc(Cc2cccc(Cl)c2Cl)s1,100% (inactive)
17,O=C(Nn1c2c(sc1=NCc1ccccc1)C(=O)c1ccccc1C2=O)c1cc2ccc1CCc1ccc(cc1)CC2,19.3% (inactive)
18,OB(O)c1cccc(-c2nc3ccc4[nH]ncc4c3c3c2CCCC3)c1,64.8% (inactive)
19,CC1=C(CCC(C)N(C)Cc2ccc(OCCCN3CCCC3)cc2)C(C)(C)CCC1 (stereo not given),-77.2% (active)
20,Fc1ccc2[nH]cc(-c3nonc3-c3c[nH]c4ccc(Br)cc34)c2c1,-5.26% (active)

# — PubChem BioAssay (NCI)
